A short description of assay [1]: Cell Viability - BJ (AID 421; calls by dose curve;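 further: potency means the concentration at half of the fitted maximal effect; cells exposed to compound for 40 hours at 37 °C before readout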). To be noted: BJ fibroblast viability, qHTS. An outline of the steps: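 Luminescent ATP signal (CellTiter-Glo, 20 min at room temperature) served as the read-out of viable BJ cells after 40 hours of compound treatment. Responses were scaled between DMSO and 100 uM tamoxifen, and AC50 values were obtained by Hill modeling.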
A general note: Quantitative high-throughput screening tests each substance at several concentrations.

A short description of assay [2]: Cell Viability - Jurkat (AID 426;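 active means dose-dependent loss of cell ATP signal giving a full or clear fitted curve, ranked by lower potency value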;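 further: potency means the concentration at half of the fitted maximal effect; cells exposed to compound for 40 hours at 37 °C before ATP read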). The following applies: qHTS. Put shortly:
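Luminescent ATP read-out (CellTiter-Glo, 20 min at room temperature) after 40 hr compound exposure at 37 °C of Jurkat E6-1 cells, 5000/well. Decreased ATP taken as cytotoxicity; AC50 from standard Hill equation.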

Assay [3] can be described thus: Cell Viability - Hek293 (AID 427;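 active means compounds whose dose-response curve shows a full or clear partial loss of cell viability, called from curve shape rather than a numeric limit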;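 further: potency means the concentration at half of the fitted maximal effect; cells exposed to compound for 40 hours at 37 °C before reading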). To be noted: qHTS. An outline of the steps: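 Luminescent ATP read-out (CellTiter-Glo, 20 min RT) after 40 hr compound exposure at 37 °C in complete medium. Signal normalized to DMSO (basal) and 100 uM tamoxifen (100% inhibition); concentration-response fitted with the standard Hill equation to give AC50.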
Assay [4] can be described thus: Cell Viability - HepG2 (AID 433; calls by dose curve;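 further: potency means the concentration at half of the fitted maximal effect; potency for ATP loss meaning cytotoxicity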). The following applies: qHTS. An outline of the steps:
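Read-out is luciferase-based quantitation of cellular ATP as a measure of viable HepG2 cells after 40 h treatment at 37 °C. Signal decrease is scaled between DMSO-only and 100 uM tamoxifen controls, with AC50 fitted by the Hill equation.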

Assay [5] is described as follows: Cell Viability - SK-N-SH (AID 435; calls by dose curve; further: potency means the concentration at half of the fitted maximal effect). The following applies: SK-N-SH neuroblastoma cell viability qHTS. Put shortly:
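Luminescent ATP signal served as the viability read-out after 40 hours of compound treatment of human neuroblastoma SK-N-SH cells. Concentration-response data, scaled between DMSO and 100 uM tamoxifen, gave AC50 values by standard Hill modeling.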

Assay [6] deals with Mitogen-activated protein kinase 10 (Mus musculus) (UniProt Q61831). Briefly: JNK3 AlphaScreen Assay (AID 530; active means well fitted curve in either direction with a large enough effect, not every such curve was filed as active;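 further: kinase came from lysate of stimulated human HepG2 cells; signal reports phosphorylation of biotinylated GST-cJun 1-79 at Ser73 with 10 µM ATP; on the % scale 0 is the no-effect control and ±100 the full control effect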). The following applies: JNK3 lysate, c-Jun phosphorylation; series mostly up to 57.1 µM. An outline of the steps:
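Biotinylated GST-cJun(1-79) served as substrate for JNK3 in HepG2 lysates stimulated with IL-1beta and TNF-alpha. ATP was 10 uM final, pH 7.6. Ser73 phosphorylation was quantified by AlphaScreen (680 nm excitation).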
For orientation: In Alpha technology, singlet oxygen from a donor bead excites a nearby acceptor bead.

The nature of assay [7]: Cell Viability - N2a (AID 540).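 Further: plate controls were DMSO alone for no effect and tamoxifen control for full effect; nearly all actives have a fitted effect of over 45% in size.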 To be noted: N2a mouse neuroblastoma cell viability; activity change, negative = cytotoxicity: at 92.2 µM (top of the series). Put shortly: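 N2a mouse neuroblastoma, 1500 cells/well, 5 hr settle; compound 40 hr, 37 °C; CellTiter-Glo 20 min RT; luminescence; Hill-fit AC50.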
A short description of assay [8]: Cell Viability - NIH 3T3 (AID 541). Further: nearly all actives have a fitted effect of over 25% in size. Further: potency means the concentration at half of the fitted maximal effect.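 On activity change, negative = cytotoxicity: plate controls were DMSO alone for no effect and tamoxifen positive control for full effect.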 The following applies: NIH 3T3 cell viability, qHTS; activity change, negative = cytotoxicity: at 92.2 µM (top of the series). An outline of the steps: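 qHTS format; 40 hr compound exposure, 37 °C; CellTiter-Glo luminescence (cellular ATP) read-out after 20 min at RT. Decrease in ATP = cytotoxicity; AC50 from standard Hill fit.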

A short description of assay [9]: Cell Viability - HUV-EC-C (AID 542). Further: on the % scale 0 is the no-effect control and ±100 the full control effect; nearly all actives have a fitted effect of over 35% in size. To be noted: HUV-EC-C endothelial cell viability, qHTS; series mostly up to 92.2 µM. Put shortly:
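Luminescent ATP read-out (CellTiter-Glo, 20 min room temperature) after 40 hr compound treatment of HUV-EC-C cells at 37 °C. Concentration-response data fitted with the standard Hill equation to give AC50; tamoxifen and doxorubicin served as positive controls.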

Assay [10] is described as follows: Cell Viability - H-4-II-E (AID 543). Further: on the % scale 0 is the no-effect control and ±100 the full control effect; nearly all actives have a fitted effect of over 35% in size. To be noted: H-4-II-E rat hepatoma viability; series mostly up to 92.2 µM. Put shortly:
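qHTS, rat hepatoma H-4-II-E, 1500 cells/well; 40 hr compound exposure, 37 °C; CellTiter-Glo ATP luminescence after 20 min RT; AC50 by standard Hill fit.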

Assay [11] is described as follows: Cell Viability - SH-SY5Y (AID 544). Further: nearly all actives have a fitted effect of over 55% in size. The following applies: SH-SY5Y neuroblastoma cell viability; viability change, negative = cytotoxic: at 92.2 µM (top of the series). An outline of the steps:
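SH-SY5Y, 1500 cells/well, 5 hr pre-incubation 37 °C; cpd 40 hr 37 °C; CellTiter-Glo 20 min RT; luminescence (ATP) read. qHTS concentration-response, Hill fit → AC50. Tamoxifen, doxorubicin as positive controls.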

A short description of assay [12]: Cell Viability - Renal Proximal Tubule (AID 545). Further: nearly all actives have a fitted effect of over 40% in size. The following applies: renal proximal tubule cells viability, primary cells of rat origin; series mostly up to 91.7 µM. An outline of the steps:
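Luminescent ATP signal (CellTiter-Glo) served as the viability read-out after 40 hr compound exposure of freshly isolated rat proximal tubule cells at 37 °C. Concentration-dependent ATP loss was fitted with the Hill equation to give AC50.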

Assay [13] is described as follows: Cell Viability - Mesenchymal (AID 546).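 Further: cells exposed to compound for 40 hours before reading.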 The following applies: mesenchymal cells viability, qHTS; series mostly up to 91.7 µM. An outline of the steps: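 In this qHTS cytotoxicity format, glomerulus-derived human mesenchymal kidney cells received compound for 40 hr, then luciferase-based ATP quantitation. Concentration-response data were fitted with the Hill equation.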

A short description of assay [14]: Cellular Toxicity (caspase-3) HUV-EC-C (AID 656). The following applies: HUV-EC-C cells, caspase-3 activation (apoptosis), vehicle = 0, 100 µM tamoxifen = 100%; series mostly up to 92.2 µM. An outline of the steps:
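qHTS; HUV-EC-C, 1000 cells/well; 5 hr settle, 16 hr cmpd, 37°C; Caspase-Glo 3/7, 20 min RT; luminescence. Norm: DMSO = 0%, tamoxifen 100 uM = 100%. Hill-fit AC50.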

Assay [15] in a line: Cellular Toxicity (caspase-3) SHSY5Y (AID 657).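 Further: cells exposed to compound for 16 hours at 37 °C.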 The following applies: SH-SY5Y caspase-3 activation, DMSO zero, 10 µM staurosporine = 100%; series mostly up to 91.7 µM. An outline of the steps: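 qHTS, SH-SY5Y, 1500 cells/well, 5 h pre-incubation 37 °C; compound 16 h 37 °C; Caspase-Glo 3/7 1 h RT; luminescence. Norm.: DMSO = 0, 10 uM staurosporine = 100%. Hill fit → AC50.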

The nature of assay [16]: Cellular Toxicity (caspase-3) BJ (AID 658).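 Further: cells exposed to compound for 16 hours.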 To be noted: BJ fibroblasts, luminescence, normalized: DMSO 0%, staurosporine 100%; series mostly up to 91.7 µM. An outline of the steps:
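Plated BJ cells (1000/well) rested 5 hr, received compound for 16 hr at 37 °C, then Caspase-Glo 3/7 reagent for 1 hr at room temperature before luminescence reading.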

Assay [17] is described as follows: Cellular Toxicity (caspase-3) MRC-5 (AID 659). To be noted: MRC-5 cells, luminescence, normalized: DMSO 0%, 10 µM staurosporine 100%; series mostly up to 91.7 µM. An outline of the steps: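 Apoptosis readout in MRC-5 cells: luciferase light generated after caspase 3/7 cleaves a peptide-aminoluciferin substrate, measured post 16 hr compound incubation at 37 °C.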

Assay [18] is described as follows: Cell Viability - MRC5 (AID 434; calls by dose curve;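 further: potency means the concentration at half of the fitted maximal effect; cells exposed to compound for 40 hours at 37 °C; potency reflects cytotoxicity seen as loss of intracellular ATP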). To be noted: MRC5 lung fibroblast viability, qHTS. An outline of the steps: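 Decrease in intracellular ATP, quantified by luciferase light output, reflects compound toxicity toward MRC5 cells exposed for 40 hr in complete culture medium. Concentration-response curves, scaled between DMSO and 100 uM tamoxifen, gave AC50 values.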

Assay [19] in a line: Cellular Toxicity (caspase-3) HepG2 (AID 654).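 Further: cells exposed to compound for 16 hours before reading; 0% = DMSO alone and 100% = caspase signal from 100 µM tamoxifen.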 To be noted: HepG2 caspase-3 activation, luminescence; series mostly up to 92.2 µM. Put shortly: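 Luminescent Caspase-Glo 3/7 readout after 16 hr compound exposure of human hepatocellular carcinoma HepG2 cells at 37 °C; qHTS concentration-response, normalized DMSO = 0%, 100 uM tamoxifen = 100%; AC50 by standard Hill equation.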

A short description of assay [20]: Cellular Toxicity (caspase-3) Jurkat (AID 655).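 Further: cells exposed to compound for 16 h at 37 °C before reading.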 The following applies: Jurkat caspase-3 activation, luminescence; caspase-3 activation: at 92.2 µM (top of the series), DMSO = 0%, tamoxifen = 100%. An outline of the steps: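 5000 Jurkat cells/well; compound 16 hr, 37 °C; Caspase-Glo 3/7 added, 20 min RT; luminescence read. Norm: DMSO = 0%, tamoxifen 100 uM = 100%. AC50, Hill model.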

Unmarked numbers belong to inactive results. Results filed as inconclusive are left out. Activity calls are given as the source filed them. Unless noted, the call rests on the fitted dose curve; in most records, active means well fitted curve in the direction sought with a large enough effect; inconclusive means small, poorly fitted or top-dose-only effect, or another doubt; inactive means no such curve, though single readings can be large; an effect the other way counts as inactive or inconclusive. Some results are limits rather than exact numbers.

`CCCCC/C=C/C=C/C=O`: the Potency was greater than 92 µM in [1]; 29.6 µM (active) in [2]; greater than 92 µM in [3]; greater than 92 µM in assay [4]; greater than 92 µM in assay [5]. The result in [6], in [14], in assay [15], in assay [16] and in assay [17] was inactive. For the same molecule, the activity change, negative = cytotoxicity in assay [7] was -106% (active); in assay [8] it was -100% (active). Further, the Potency entry in [9], in assay [10], in assay [11], in [12] and in assay [13] was “inactive” in each case.

Turning to `NC(=O)NC(N)=O`, the Potency in assay [1], in assay [2], in assay [3], in assay [4] and in [18] was greater than 92 µM throughout. Besides, the outcome in assay [6], in assay [14], in assay [16] and in [17] was inactive. In addition, the Potency result in [8], in [9], in assay [10], in [11], in [13] and in assay [19] was “inactive” each time. Also, the caspase-3 activation in [20] was 0.487%.

On to `C1COC1`, for which the Potency in assay [1], in [2], in assay [3], in assay [4] and in [5] was greater than 92 µM each time. Besides, the call in assay [6], in assay [14], in assay [15] and in assay [17] was inactive. The activity change, negative = cytotoxicity in [7] was -2.69%. The Potency result in assay [8], in assay [9], in [10], in [11], in [12] and in assay [13] was “inactive” each time. In assay [19], the Potency entry was “inactive”. Moreover, the caspase-3 activation in assay [20] is -0.0782%.

For `CN(C)CCCNCCCN`, the Potency in assay [1] was greater than 92 µM; in assay [2], greater than 92 µM; in assay [3], greater than 92 µM; in assay [4], greater than 92 µM; in assay [18], greater than 92 µM; in assay [8], 12.6 µM (active). The molecule was classed as inactive in assay [6], in assay [14], in assay [15], in assay [16] and in [17]. Further, in [7], the activity change, negative = cytotoxicity was 1.31%. Also, the Potency result in assay [10], in assay [11], in assay [12], in [13] and in [19] was “inactive” in each case. For the same molecule, the caspase-3 activation in assay [20] is 2.48%.

For `O=c1[nH][nH]c(=O)c2cc([N+](=O)[O-])ccc12`, the Potency in [1], in assay [2], in assay [3], in [4] and in assay [5] was greater than 92 µM in each case. Further, the result in assay [6], in [14], in assay [15], in [16] and in [17] was inactive. Moreover, the activity change, negative = cytotoxicity in assay [7] was 11.9%. The Potency entry in assay [8], in assay [9], in assay [10], in assay [11], in assay [12] and in assay [13] was “inactive” throughout. Besides, the Potency entry in assay [19] is “inactive”. The caspase-3 activation in [20] was -0.126%.

Regarding `Cc1ccccc1C(N)=O`, the Potency in assay [1], in assay [2], in [3], in assay [4] and in assay [5] was greater than 92 µM in each case. The outcome in assay [6], in [14], in assay [15], in [16] and in [17] was inactive. Besides, the activity change, negative = cytotoxicity in [7] was -9.85%. Also, the Potency result in assay [8], in assay [9], in assay [10], in assay [11], in [12] and in assay [13] was “inactive” each time. Moreover, the Potency result in [19] was “inactive”. Further, in [20], the caspase-3 activation is 1.13%.

For `CCCCC(C=O)CC` (stereo not given), the Potency in assay [1], in assay [2], in assay [3], in [4] and in [18] was greater than 92 µM in each case. In addition, the result in assay [6], in assay [14], in assay [15], in assay [16] and in assay [17] was inactive. Besides, the Potency result in assay [8], in assay [9], in [10], in assay [11], in [12] and in [13] was “inactive” throughout. In addition, the Potency entry in [19] is “inactive”. The caspase-3 activation in [20] was -0.967%.

The values above are taken from PubChem BioAssay (NCATS).
